Among all 5,500 compounds or so, about 2,000 (36%) were called active. Another 18% or so got no clear call; they are omitted. Cut-off read from the data, not from the text of the source: active = normalized growth mostly below about 0.91 (no sharp cut-off); inconclusive = no clear call, values can overlap the other calls; inactive = mostly above about 0.92. The list shows a part of the results.
Test: chemical genetic growth profiling, strain panel (AID 1159580);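 note: tested at 20 µM; growth read once vehicle control cultures reached saturation at 30 °C; 1 = growth at the plate median or of vehicle wells; lower values mean less growth of the strain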
Conditions: S. cerevisiae deletion strains, growth OD

Measured: normalized growth

COc1cc(=O)n(C)c2c(OCC(O)C(C)(C)O)cccc12 (stereo unspecified)
inactive: locus YAL013W, strain DEP1, hits give low values 1.03 | locus YAL040C, strain CLN3, hits give low values 0.99 | locus YCL061C, strain MRC1 (second series), hits give low values 1.01 | locus YDR363W, strain ESC2, hits give low values 1.01 | locus YER002W, strain NOP16, hits give low values 0.999 | locus YJR075W, strain HOC1, hits give low values 1.01 | locus YNL128W, strain TEP1, hits give low values 0.99 | locus YNL175C, strain NOP13, hits give low values 1 | locus YNL197C, strain WHI3, hits give low values 1.02 | locus YNL224C, strain SQS1, hits give low values 1.01 | locus YOR083W, strain WHI5 (second series), hits give low values 1.02

From PubChem BioAssay AID1159580 (chemical genetic matrix, 2015)
